Laboratory results from PubChem BioAssay (NCI).
This is part of a sample that, as a whole, favours compounds with a hit. Of some 79,000 tested, about 15% had one in any assay. Activity calls are given as the source filed them. Cut-off read from the data, not from the text of the source: active = growth inhibition above about 70%; inactive = the rest.

Legend:
[1] = NCI Yeast Anticancer Drug Screen. Data for the rad52 strain (AID 147);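 note: 0% = growth of vehicle-treated control cultures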; conditions: S. cerevisiae rad52 mutant growth inhibition, stronger effect = higher value
Procedure, shortened: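 Inhibition of yeast growth, referenced to vehicle controls, was the measured output for a strain with defective DNA damage repair.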

[2] = NCI Yeast Anticancer Drug Screen. Data for the wt1 strain (AID 149);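 note: 0% = growth of vehicle-treated wt1 cultures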; conditions: S. cerevisiae wt1 strain (SPY 50644) growth inhibition, stronger effect = higher value
Procedure, shortened: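 wt1 yeast, compound-treated; % growth inhibition vs vehicle control.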

[3] = NCI Yeast Anticancer Drug Screen. Data for the rad50EPP+ strain (AID 151);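 note: 0% = growth of vehicle-treated control cultures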; conditions: S. cerevisiae rad50 mutant strain, stronger effect = higher value
Procedure, shortened: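 Genetically defined yeast (rad50EPP+, DNA damage repair alteration) is grown with compound, and inhibition of growth is expressed relative to vehicle-treated controls.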

[4] = NCI Yeast Anticancer Drug Screen. Data for the mgt1 strain (AID 153); conditions: S. cerevisiae mgt1 mutant growth inhibition, stronger effect = higher value
Procedure, shortened: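 In the mgt1 strain, test compounds were added and growth inhibition was determined relative to vehicle-treated controls.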

[5] = NCI Yeast Anticancer Drug Screen. Data for the mec2-1 strain (AID 157); conditions: S. cerevisiae mec2-1 strain, stronger effect = higher value
Procedure, shortened: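 Each compound was tested on mec2-1 yeast, a strain altered in DNA damage repair or cell cycle control. Growth inhibition is reported relative to vehicle.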

[6] = NCI Yeast Anticancer Drug Screen. Data for the rad14 strain (AID 159);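 note: 0% = growth of vehicle-treated control cultures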; conditions: S. cerevisiae rad14 strain growth inhibition, stronger effect = higher value
Procedure, shortened: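 Test compounds were applied to a repair-deficient yeast strain. Its growth was then compared with that of cultures given vehicle alone, and inhibition was expressed relative to those controls.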

[7] = NCI Yeast Anticancer Drug Screen. Data for the sgs1 mgt1 strain (AID 161);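 note: 0% = growth of cultures given vehicle only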; conditions: S. cerevisiae sgs1 mgt1 strain, stronger effect = higher value
Procedure, shortened: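 Mutant yeast exposed to compound; growth scored against vehicle-only wells.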

[8] = NCI Yeast Anticancer Drug Screen. Data for the CLN2oe strain (AID 163);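 note: 0% = growth of vehicle-only control cultures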; conditions: S. cerevisiae CLN2oe strain, stronger effect = higher value
Procedure, shortened: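 First, the altered yeast strain was treated with each compound; second, its growth was measured; finally, inhibition was derived by comparison with vehicle controls.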

[9] = NCI Yeast Anticancer Drug Screen. Data for the cln2 rad14 strain (AID 165);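 note: 0% = growth equal to vehicle treated cultures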; conditions: S. cerevisiae cln2 rad14 strain, stronger effect = higher value
Procedure, shortened: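 Test compounds were added to cln2 rad14 yeast cultures; inhibition of growth was then determined by comparison with vehicle treatment.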

[10] = NCI Yeast Anticancer Drug Screen. Data for the bub3 strain (AID 167); conditions: S. cerevisiae bub3 mutant strain, stronger effect = higher value
Procedure, shortened: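 Yeast carrying a defined mutation is treated with each compound, and growth is compared with that of vehicle-exposed cells to give inhibition.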

[11] = NCI Yeast Anticancer Drug Screen. Data for the wt2 strain (AID 169);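 note: 0% = growth of vehicle-treated yeast cultures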; conditions: S. cerevisiae wt2 strain growth inhibition, stronger effect = higher value
Procedure, shortened: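 The panel's yeast strains carry defined changes in DNA repair or cell cycle genes. Each strain is grown with compound, and growth loss is scored relative to vehicle.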

[12] = NCI Yeast Anticancer Drug Screen. Data for the mlh1 strain (AID 171);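 note: 0% = growth of vehicle-treated control cultures of the same strain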; conditions: S. cerevisiae mlh1 strain growth inhibition, stronger effect = higher value
Procedure, shortened: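 Inhibition values reflect reduced yeast growth in the presence of compound, referenced to vehicle controls, using a strain chosen for its alteration in DNA repair or cell cycle control.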

[13] = NCI Yeast Anticancer Drug Screen. Data for the sgs1 strain (AID 173);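 note: 0% = growth of vehicle-only control cultures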; conditions: S. cerevisiae sgs1 mutant, stronger effect = higher value
Procedure, shortened: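 Vehicle-treated cultures served as reference for growth inhibition of a yeast strain altered in DNA damage repair or cell cycle control after compound exposure.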

[14] = NCI Yeast Anticancer Drug Screen. Data for the mlh1 rad18 strain (AID 175); conditions: S. cerevisiae mlh1 rad18 strain growth inhibition, stronger effect = higher value
Procedure, shortened: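 Inhibition values reflect reduced growth of mutant yeast versus vehicle-treated controls following compound exposure; the mutations affect DNA damage repair.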

[15] = NCI Yeast Anticancer Drug Screen. Data for the rad18 strain (AID 177); conditions: S. cerevisiae rad18 mutant growth inhibition, stronger effect = higher value
Procedure, shortened: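 Steps: expose repair-mutant yeast to compound; measure growth; express as inhibition relative to vehicle control.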

[16] = NCI Yeast Anticancer Drug Screen. Data for the rad50 strain (AID 155);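 note: 0% = growth of vehicle-only cultures of the same strain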; conditions: S. cerevisiae rad50 strain growth inhibition, stronger effect = higher value
Procedure, shortened: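 Genetically altered yeast (DNA repair pathway); compound treatment; growth inhibition vs vehicle ctrl.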

[17] = at 5.0 µM (retest, dose inferred, filed as 0.5)
[18] = at 50.0 µM (retest, dose inferred, filed as 5.0)

Measured: growth inhibition

Cn1c(N)nc(-c2ccc(Cl)cc2)c1SSc1c(-c2ccc(Cl)cc2)nc(N)n1C
active: [1]; at 33.0 µM 88% | [1]; at 100.0 µM 98% | [2]; at 100.0 µM 94% | [3]; at 33.0 µM 84% | [3]; at 100.0 µM 97% | [4]; at 33.0 µM 71% | [4]; at 100.0 µM 98% | [5]; at 33.0 µM 75% | [5]; at 50.0 µM 93.1% | [5]; at 100.0 µM 97% | [6]; at 100.0 µM 97% | [7]; at 50.0 µM 94.8% | [8]; at 100.0 µM 97% | [9]; at 50.0 µM 92% | [10]; at 33.0 µM 82% | [10]; [18] 93% | [10]; at 50.0 µM 94.9% | [10]; at 100.0 µM 97% | [11]; at 33.0 µM 71% | [11]; at 100.0 µM 99% | [12]; at 33.0 µM 82% | [12]; at 100.0 µM 98% | [13]; at 33.0 µM 85% | [13]; at 100.0 µM 98% | [14]; at 50.0 µM 97.8% | [15]; at 33.0 µM 88% | [15]; at 100.0 µM 94%
inactive: [1]; at 1.2 µM -5% | [1]; at 3.7 µM -2% | [1]; at 11.0 µM 33% | [2]; at 1.2 µM 2% | [2]; at 3.7 µM 4% | [2]; at 11.0 µM 16% | [2]; at 33.0 µM 44% | [3]; at 1.2 µM -6% | [3]; at 3.7 µM 9% | [3]; at 11.0 µM 53% | [4]; at 1.2 µM -2% | [4]; at 3.7 µM 0% | [4]; at 11.0 µM 13% | [5]; at 1.2 µM -1% | [5]; at 3.7 µM 3% | [5]; [17] -15% | [5]; at 11.0 µM 30% | [5]; [18] 13% | [6]; at 1.2 µM -1% | [6]; at 3.7 µM -1% | [6]; at 11.0 µM 10% | [6]; at 33.0 µM 53% | [7]; [17] -12% | [7]; [18] 6% | [8]; at 1.2 µM -8% | [8]; at 3.7 µM -2% | [8]; at 11.0 µM 5% | [8]; at 33.0 µM 63% | [9]; [17] 37% | [9]; [18] -3% | [10]; at 1.2 µM -4% | [10]; at 3.7 µM -2% | [10]; [17] -4% | [10]; at 11.0 µM 21% | [11]; at 1.2 µM -1% | [11]; at 3.7 µM 1% | [11]; at 11.0 µM 20% | [12]; at 1.2 µM 0% | [12]; at 3.7 µM 3% | [12]; at 11.0 µM 23% | [13]; at 1.2 µM 0% | [13]; at 3.7 µM 6% | [13]; at 11.0 µM 28% | [14]; [17] -5% | [14]; [18] 24% | [15]; at 1.2 µM -3% | [15]; at 3.7 µM -1% | [15]; at 11.0 µM 34%

CCOC(=O)C1=C(C(=O)c2ccccc2)C(c2ccccc2[N+](=O)[O-])C(C(=O)c2ccccc2)=C(C(=O)OCC)N1
active: [16]; at 50.0 µM 71.6% | [10]; [18] 86%
inactive: [1]; at 1.2 µM -2% | [1]; at 3.7 µM 0% | [1]; at 11.0 µM -1% | [1]; at 33.0 µM 1% | [1]; at 100.0 µM 11% | [2]; at 1.2 µM -2% | [2]; at 3.7 µM -1% | [2]; at 11.0 µM -1% | [2]; at 33.0 µM -1% | [2]; at 100.0 µM -4% | [3]; at 1.2 µM 1% | [3]; at 3.7 µM 7% | [3]; at 11.0 µM 13% | [3]; at 33.0 µM 18% | [3]; at 100.0 µM 27% | [4]; at 1.2 µM 0% | [4]; at 3.7 µM 1% | [4]; at 11.0 µM 0% | [4]; at 33.0 µM 1% | [4]; at 100.0 µM 35% | [16]; at 1.2 µM 0% | [16]; at 3.7 µM -1% | [16]; [17] 2% | [16]; at 11.0 µM -2% | [16]; at 33.0 µM 1% | [16]; [18] 60% | [16]; at 100.0 µM 17% | [5]; at 1.2 µM -3% | [5]; at 3.7 µM -3% | [5]; [17] -4% | [5]; at 11.0 µM -3% | [5]; at 33.0 µM -1% | [5]; [18] 20% | [5]; at 50.0 µM 18.6% | [5]; at 100.0 µM 10% | [7]; [17] 9% | [7]; [18] 16% | [7]; at 50.0 µM 41.8% | [8]; at 1.2 µM 0% | [8]; at 3.7 µM 0% | [8]; at 11.0 µM 2% | [8]; at 33.0 µM 3% | [8]; at 100.0 µM 0% | [9]; [17] 7% | [9]; [18] 39% | [9]; at 50.0 µM 16.9% | [10]; at 1.2 µM 6% | [10]; at 3.7 µM 8% | [10]; [17] 3% | [10]; at 11.0 µM 11% | [10]; at 33.0 µM 10% | [10]; at 50.0 µM 19% | [10]; at 100.0 µM 42% | [11]; at 1.2 µM -2% | [11]; at 3.7 µM -1% | [11]; at 11.0 µM -1% | [11]; at 33.0 µM 0% | [11]; at 100.0 µM 10% | [12]; at 1.2 µM -1% | [12]; at 3.7 µM -2% | [12]; at 11.0 µM -2% | [12]; at 33.0 µM 1% | [12]; at 100.0 µM 20% | [13]; at 1.2 µM -2% | [13]; at 3.7 µM 1% | [13]; at 11.0 µM 5% | [13]; at 33.0 µM 7% | [13]; at 100.0 µM 17% | [14]; [17] -21% | [14]; [18] 61% | [14]; at 50.0 µM 65.6% | [15]; at 1.2 µM 0% | [15]; at 3.7 µM 1% | [15]; at 11.0 µM 1% | [15]; at 33.0 µM 7% | [15]; at 100.0 µM 39%

O=C(OCC=C1CCCC1)c1cc([N+](=O)[O-])cc([N+](=O)[O-])c1
active: [1]; at 33.0 µM 85% | [1]; at 100.0 µM 96% | [2]; at 33.0 µM 86% | [2]; at 100.0 µM 98% | [3]; at 33.0 µM 87% | [3]; at 100.0 µM 92% | [4]; at 33.0 µM 95% | [4]; at 100.0 µM 98% | [16]; at 33.0 µM 86% | [16]; at 100.0 µM 96%
inactive: [1]; at 1.2 µM -1% | [1]; at 3.7 µM 2% | [1]; at 11.0 µM 21% | [2]; at 1.2 µM -6% | [2]; at 3.7 µM -1% | [2]; at 11.0 µM 10% | [3]; at 1.2 µM 3% | [3]; at 3.7 µM 16% | [3]; at 11.0 µM 53% | [4]; at 1.2 µM -1% | [4]; at 3.7 µM -1% | [4]; at 11.0 µM 16% | [16]; at 1.2 µM 0% | [16]; at 3.7 µM 4% | [16]; [17] 11% | [16]; at 11.0 µM 18% | [16]; [18] 57% | [16]; at 50.0 µM 4.3% | [5]; at 1.2 µM -3% | [5]; at 3.7 µM -2%
